Values without a mark were called inactive. The rule behind the calls is not given here.
Target: Pantothenate synthetase (Mycobacterium tuberculosis (strain ATCC 25618 / H37Rv)) (UniProt P9WIL5)
Test: Recombinant Mtb pantothenate synthetase (PanC) inhibitors, coupled enzyme, confirmatory (AID 375);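 note: 0% = full reaction with vehicle and 100% = no enzyme background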
Details: coupled enzyme assay; at 10 µM, stronger effect = higher value

Sequence of Pantothenate synthetase (Mycobacterium tuberculosis (strain ATCC 25618 / H37Rv)) (P9WIL5 whole entry, looked up): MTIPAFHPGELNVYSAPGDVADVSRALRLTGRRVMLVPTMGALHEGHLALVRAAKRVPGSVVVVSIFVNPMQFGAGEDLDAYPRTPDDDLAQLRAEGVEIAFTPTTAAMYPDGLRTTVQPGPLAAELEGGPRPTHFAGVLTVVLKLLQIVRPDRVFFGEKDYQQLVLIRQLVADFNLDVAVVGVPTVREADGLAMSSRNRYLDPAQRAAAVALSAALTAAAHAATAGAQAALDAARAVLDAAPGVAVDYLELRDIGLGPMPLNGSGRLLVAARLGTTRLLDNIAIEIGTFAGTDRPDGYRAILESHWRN

SMILES | inhibition [%]
CCN1CCN(C(=O)c2cn(CCOC)c(=O)c3c2c2ccccc2n3C)CC1 | 1
CCOC(=O)C1(c2ccccc2)NC(c2ccc(N(C)C)cc2)C2C(=O)N(C)C(=O)C21 (stereo not given) | 0
Cc1occc1C(=O)Nc1cccnc1 | 16
O=C(NC1CCCCC1)C(c1ccco1)N(Cc1cccnc1)C(=O)C1COc2ccccc2O1 (stereo not given) | 2
O=C(CCc1nc2ccccc2s1)OCC(=O)N1CCN(C(=O)c2ccco2)CC1 | 4
c1ccn2c(SCc3ccc4c(c3)OCCO4)nnc2c1 | 1
CCC(C)(C)NC(=O)CN(C(=O)c1snc(C(N)=O)c1N)c1ccc2c(c1)OCO2 | 11
Cc1nnc(NC(=O)CCC(=O)N2CCC(C)CC2)s1 | 0
NC(=O)CCS(=O)(=O)CCN1CCCCC1 | 0
CCOc1cc(C2/C(=C(/O)c3ccc(OC(C)C)cc3)C(=O)C(=O)N2CCCOC)ccc1O (stereo not given) | 0
Cc1ccccc1N1CC(c2nc3ccccc3[nH]2)CC1=O (stereo not given) | 0
Cc1ccc(Cl)c(Nc2ccccc2C(=O)O)c1Cl | 0
CCc1nnc(NC(=O)CSc2nnc(Cc3ccccc3)n2-c2ccc(OC)cc2)s1 | 7
COc1ccc(CN(C(=O)CN2C(=O)COc3ccccc32)C2CCCC2)c(OC)c1 | 0
Cc1ccccc1C(=O)N1CCC(C(=O)Nc2ccc(S(=O)(=O)N3CCCC3)cc2)CC1 | 3
COc1cc(OC)cc(-c2nc(N)n[nH]2)c1 | 0
COC(=O)c1cc(Br)c(=O)n(-c2nccs2)c1 | 0
Cc1cc(Cl)ccc1NC(=O)CSc1nnc(Cc2cccs2)n1Cc1ccco1 | 0
Cc1ccc(Cn2c(CN3CCOCC3)nc3c2c(=O)n(C)c(=O)n3C)cc1 | 0
Cn1c(SCC(=O)Nc2ccc3c(c2)OCO3)nnc1-c1cnccn1 | 1

SMILES | inhibition [%]
C[C@]12C=CC(=O)C=C1CC[C@H]1[C@@H]3C[C@@H](O)[C@](O)(C(=O)CO)[C@@]3(C)C[C@H](O)[C@@]12F | 0
CC(=O)c1sc(NC(=O)C2COc3ccccc3O2)nc1C (stereo not given) | 3
CCOC(=O)c1ccc(Oc2nc(SC)nc(N(C)C)n2)cc1 | 1
O=C(Cn1nc(Cc2ccncc2)c2ccccc2c1=O)N1CCN(C(=O)c2ccco2)CC1 | 0
Cc1ccc(CCNC(=O)C2CCCN2S(=O)(=O)c2ccc3c(c2)CCC(=O)N3)cc1 (stereo not given) | 6
O=c1oc2ccccc2c(N2CCCCC2)c1CN1CCCCC1 | 0
O=C(Cc1cccs1)N(c1ccccc1)C1C=CS(=O)(=O)C1 (stereo not given) | 3
O=C(Nc1nnc(C2CCCC2)s1)C1CCN(S(=O)(=O)c2ccc(Cl)cc2)CC1 | 0
COC(=O)c1oc2ccc(OC)cc2c1N | 5
Cc1ccc(CNC(=O)C2CCCN(S(=O)(=O)c3cnc[nH]3)C2)cc1 (stereo not given) | 2
Cc1ccc(-c2cc(C(=O)NCc3ccc4c(c3)OCO4)no2)cc1 | 0
CCOC(=O)c1ccccc1NC(=O)c1ccc(NS(C)(=O)=O)cc1 | 0
Nc1nc2ccc(OC(F)(F)F)cc2s1 | 7
N#C/C(=C\c1ccc(O)c(O)c1)C(=O)NCCCc1ccccc1 | 0
CC(C)(C)NCC(O)COc1cccc2c1C[C@H](O)[C@H](O)C2 (stereo not given in full) | 0
C=C(C)C1Cc2c(C)nn(-c3nc(C)cc(C)n3)c2C1 (stereo not given) | 0
O=C(O)CCn1[nH]c(=O)ccc1=O | 0
N#CC1=C(N)N(c2ccccc2)C2=C(C(=O)CCC2)C1c1cccs1 (stereo not given) | 0
O=C(c1ccco1)N1CCN(CCCCN2C(=O)c3ccccc3C2=O)CC1 | 5
CC(=O)Nc1ccc(S(=O)(=O)N2CCN(C(=O)CCC3CCCC3)CC2)cc1 | 0
